# This is part of a sample that, as a whole, favours compounds with a hit. Of some 79,000 tested, about 15% had one in any assay. Values without a mark were called inactive. Calls of active or inactive are those of the source. No stated cut-off is given here; in the data, active means growth inhibition above about 70%; inactive means the rest.
# Tests used:
# [1] = NCI Yeast Anticancer Drug Screen. Data for the rad50 strain (AID 155);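 further: 0% = growth of vehicle-only cultures of the same strain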; conditions: S. cerevisiae rad50 strain growth inhibition, hits give high values
# Outline: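 Growth of the mutant yeast was measured after compound exposure and referenced to vehicle-treated cultures.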
# [2] = NCI Yeast Anticancer Drug Screen. Data for the mec2-1 strain (AID 157); conditions: S. cerevisiae mec2-1 strain, hits give high values
# Outline: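 Compounds were applied to mec2-1 yeast cells. Their growth was then compared with that of vehicle-treated cultures to give growth inhibition.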
# [3] = NCI Yeast Anticancer Drug Screen. Data for the sgs1 mgt1 strain (AID 161);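 further: 0% = growth of cultures given vehicle only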; conditions: S. cerevisiae sgs1 mgt1 strain, hits give high values
# Outline: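 This yeast growth screen uses a strain with defined DNA-repair lesions; compound-treated growth is compared with vehicle-treated growth.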
# [4] = NCI Yeast Anticancer Drug Screen. Data for the cln2 rad14 strain (AID 165);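 further: 0% = growth equal to vehicle treated cultures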; conditions: S. cerevisiae cln2 rad14 strain, hits give high values
# Outline: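 Strain: cln2 rad14 yeast, altered in cell cycle control and DNA damage repair. Read-out: growth inhibition vs vehicle.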
# [5] = NCI Yeast Anticancer Drug Screen. Data for the mlh1 rad18 strain (AID 175); conditions: S. cerevisiae mlh1 rad18 strain growth inhibition, hits give high values
# Outline: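 A repair-deficient yeast strain is exposed to test compound, and growth is scored relative to vehicle-treated controls.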
# [6] = NCI Yeast Anticancer Drug Screen. Data for the bub3 strain (AID 167); conditions: S. cerevisiae bub3 mutant strain, hits give high values
# Outline: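 Whole-cell yeast assay. The mutant strain was incubated with compounds, and growth inhibition was determined by comparison with vehicle-treated cells.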
# [7] = at 5.0 µM (retest, dose inferred, filed as 0.5)
# [8] = at 50.0 µM (retest, dose inferred, filed as 5.0)
Structure (SMILES),"growth inhibition [1, 7]","growth inhibition [1, 8]",growth inhibition ([1]; at 50.0 µM),"growth inhibition [2, 7]","growth inhibition [2, 8]",growth inhibition ([2]; at 50.0 µM),"growth inhibition [3, 7]","growth inhibition [3, 8]",growth inhibition ([3]; at 50.0 µM),"growth inhibition [4, 7]","growth inhibition [4, 8]",growth inhibition ([4]; at 50.0 µM),"growth inhibition [5, 7]","growth inhibition [5, 8]",growth inhibition ([5]; at 50.0 µM),"growth inhibition [6, 7]","growth inhibition [6, 8]",growth inhibition ([6]; at 50.0 µM)
Clc1ccccc1C(c1ccccc1)(c1ccccc1)n1ccnc1,44%,99% (active),99.3% (active),20%,99% (active),99.8% (active),53%,99% (active),99.6% (active),18%,99% (active),99.2% (active),30%,99% (active),99.7% (active),,,
Cc1cc2cccnc2c2ncccc12,34%,98% (active),99% (active),9%,99% (active),99.2% (active),5%,98% (active),99.1% (active),-9%,98% (active),97.5% (active),25%,99% (active),98.7% (active),,,
COc1ccc(C(Cn2ccnc2)Sc2ccc(Cl)c(Cl)c2)cc1 (configuration not stated),74% (active),97% (active),92.9% (active),60%,97% (active),93.8% (active),72% (active),97% (active),88.7% (active),47%,86% (active),90.7% (active),81% (active),96% (active),91.3% (active),,,
O=C1CCC2(C=C(Br)C(=O)C(Br)=C2)O1,42%,87% (active),91.8% (active),46%,96% (active),93.5% (active),92% (active),99% (active),,91% (active),99% (active),,31%,94% (active),92.3% (active),92% (active),100% (active),
CCC[CH2][Sn]([CH2]CCC)([CH2]CCC)[O]C(=O)C(OC(C)=O)c1ccccc1 (configuration not stated),99% (active),99% (active),91.5% (active),99% (active),99% (active),92.2% (active),99% (active),99% (active),91.5% (active),,,,100% (active),100% (active),91% (active),99% (active),99% (active),90.2% (active)
CCCOC1N(c2ccc(C)cc2)NC(=O)C1(C)C (configuration not stated),86% (active),95% (active),83% (active),82% (active),94% (active),56.6%,33%,96% (active),,50%,95% (active),,65%,99% (active),68.1%,49%,93% (active),
CCN1/C(=C/C(C)=C/c2sc3ccc4ccccc4c3[n+]2CC)Sc2ccc3ccccc3c21,28%,30%,79.8% (active),30%,36%,82% (active),-7%,42%,81.7% (active),,,,41%,35%,69.9%,43%,10%,73.2% (active)
CCCCCCC1N=C(N)N=C(N)N1c1cccc(Cl)c1 (configuration not stated),17%,61%,-25.1%,10%,56%,48.8%,8%,55%,46.4%,1%,24%,-53.5%,7%,98% (active),89.6% (active),34%,81% (active),52.9%
Cn1c(-c2ccccc2)c(/C=C/C2=[N+](C)c3ccccc3C2(C)C)c2ccccc21,88% (active),99% (active),99.6% (active),72% (active),99% (active),99.6% (active),96% (active),56%,99.6% (active),59%,98% (active),99% (active),89% (active),99% (active),99% (active),,,
COc1cc(OC)c(/C=C/c2c3ccccc3cc[n+]2C)c(OC)c1,66%,77% (active),61.6%,33%,54%,49.5%,67%,84% (active),69.5%,46%,64%,9.85%,50%,68%,54.1%,,,
O=C(c1ccccc1)N(CCCl)C(=O)N(CCCl)C(=O)c1ccccc1,47%,56%,78% (active),68%,52%,48.9%,-7%,68%,,45%,56%,,31%,36%,68%,23%,64%,
CCCCCCCCCCCCCCCC[N+](C)(C)C,53%,94% (active),91.3% (active),45%,87% (active),93.1% (active),93% (active),97% (active),,82% (active),97% (active),,30%,84% (active),91.7% (active),97% (active),96% (active),
c1ccc(-c2nc(N=C3N=c4ccccc4=N3)[nH]c2-c2ccccn2)nc1,59%,96% (active),75.1% (active),54%,97% (active),77.8% (active),36%,84% (active),,49%,93% (active),,49%,98% (active),75.5% (active),58%,80% (active),
OC(Cc1cc(CC(O)(C(F)(F)F)C(F)(F)F)nc(CC(O)(C(F)(F)F)C(F)(F)F)c1)(C(F)(F)F)C(F)(F)F,8%,99% (active),99.5% (active),1%,100% (active),99.5% (active),-9%,99% (active),99.4% (active),,,,19%,99% (active),99.5% (active),-15%,100% (active),99.3% (active)
c1ccc2sc(SSN3CC4CCC(CC4)C3)nc2c1,37%,91% (active),56.6%,19%,93% (active),80.8% (active),75% (active),97% (active),86.4% (active),,,,,,,55%,96% (active),83.7% (active)
O=C1C=CC(=O)N1c1cc(Cl)c(Cl)cc1Cl,32%,86% (active),91.6% (active),51%,98% (active),27.1%,101% (active),100% (active),,89% (active),100% (active),,32%,99% (active),91.5% (active),101% (active),100% (active),
O=[N+]([O-])c1ccc([I+]c2ccccc2)cc1,86% (active),96% (active),82.8% (active),40%,95% (active),86% (active),77% (active),96% (active),87.2% (active),,,,82% (active),95% (active),,61%,96% (active),88.2% (active)
CC(/C=N/NC(N)=S)Cc1ccc(C(C)C)cc1 (configuration not stated),28%,82% (active),91.3% (active),45%,74% (active),92.5% (active),98% (active),97% (active),,98% (active),98% (active),,32%,74% (active),91.1% (active),99% (active),97% (active),
CC1(c2ccc(O)cc2)CCC(C(C)(C)c2ccc(O)cc2)CC1 (configuration not stated),41%,99% (active),90.5% (active),46%,100% (active),91.9% (active),80% (active),97% (active),,60%,97% (active),,44%,100% (active),91.1% (active),89% (active),96% (active),
COc1c(C)c2c(c(O)c1C/C=C(\C)CCC(=O)O)C(=O)OC2,31%,86% (active),85.3% (active),11%,88% (active),90.9% (active),30%,90% (active),92.2% (active),,,,38%,92% (active),,17%,91% (active),89.2% (active)
O=C1/C(=C/c2ccccc2)CCC/C1=C\c1ccccc1,27%,60%,83.8% (active),29%,77% (active),86.6% (active),36%,72% (active),82.3% (active),,,,58%,76% (active),,41%,69%,84.8% (active)
CN1CCc2cc3c(c4c2C1C(O)c1ccccc1-4)OCO3 (configuration not stated),17%,32%,31.4%,12%,9%,17.7%,9%,7%,26.6%,,,,13%,11%,15%,7%,27%,36.6%
Cc1ccc(NC(=S)C#N)cc1Cl,46%,44%,56.7%,34%,44%,43.4%,41%,60%,77.3% (active),,,,45%,53%,4.7%,46%,45%,69.9%
